High-throughput results as filed in PubChem BioAssay.
UGM FP inh – inhibitors of M. tuberculosis UDP-galactopyranose mutase. purified UGM, fluorescence polarization probe displacement. P9WIQ1. AID 504406. actives 0.06% (n = 320,000). inhibition, % at 10 µM; in the data active means inhibition above about 10%, passing the limit was not always enough; inconclusive means no clear call, values can overlap the other calls
RecA splice inh – blocks M. tuberculosis RecA intein splicing; P9WHJ3; AID 2221; cell-free RecA intein splicing, fluorescence; inhibition, % (test concentration not listed); actives 0.75% (n = 290,000); in the data active means inhibition above about 30%; inconclusive means no clear call, values can overlap the other calls
GDH-TPI inh – GDH-TPI coupled enzyme inhibition counter-screen; GDH-TPI coupled enzyme counterscreen, NADH absorbance; actives 1.2% (n = 360,000); inhibition, % at 4.8 µM; in the data active means inhibition above about 30%
Rv3671c protease – inhibitors of M. tuberculosis serine protease Rv3671c; P9WHR9; inhibition, % at 5.96 µM; actives 0.048% (n = 320,000); AID 2606; in the data active means inhibition above about 38%;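 further: extracellular domain of Rv3671c used as enzyme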
Mtb FBA inh – Mtb fructose-bisphosphate aldolase inhibition | purified M. tuberculosis FBA, fluorescence read-out | inhibition, % at 1 µM | actives 2.3% (n = 360,000) | P9WQA3; in the data active means inhibition above about 27%
Target sequence (P9WQA3 whole entry, looked up): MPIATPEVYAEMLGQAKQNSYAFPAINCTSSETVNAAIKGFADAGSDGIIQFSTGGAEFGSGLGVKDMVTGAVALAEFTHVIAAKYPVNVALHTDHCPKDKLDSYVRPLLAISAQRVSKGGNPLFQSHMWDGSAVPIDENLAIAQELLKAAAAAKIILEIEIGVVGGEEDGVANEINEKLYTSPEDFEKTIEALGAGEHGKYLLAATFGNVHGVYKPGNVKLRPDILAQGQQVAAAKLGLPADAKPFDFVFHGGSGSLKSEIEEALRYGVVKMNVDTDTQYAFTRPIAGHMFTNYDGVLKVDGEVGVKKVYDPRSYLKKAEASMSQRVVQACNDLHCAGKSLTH
Mtb betalactam – beta-lactam sensitization of Mtb H37Rv | M. tuberculosis H37Rv growth with meropenem, percent inhibition | inhibition, % at 25 µM | actives 0.27% (n = 330,000) | AID 434955; call rule not given here;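 further: growth measured after seven days incubation then overnight dye step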
A number is an active result. Hits are enriched below; roughly 4% of the tested compounds scored in any of these assays.

For COC(=O)c1ccc2nc(-c3ccc(OC)c(OC)c3)c(Cc3ccccc3OC)n2c1 the results were Mtb FBA inh inactive.
`Cc1cc(N(CCCl)CCCl)ccc1C=NNC(=O)Cc1cc(=O)oc2cc(O)ccc12` gave GDH-TPI inh 59.0 and Mtb FBA inh 168.8.
`CC1CCN(C(=O)COC(=O)C2CCN(S(=O)(=O)c3ccc4c(c3)OCCO4)CC2)CC1` gave UGM FP inh inactive, RecA splice inh inactive, GDH-TPI inh inactive, Rv3671c protease inactive, Mtb FBA inh inactive and Mtb betalactam inactive.
Screening N#CC1=CC2CN(Cc3ccccc3)C1C1C(=O)N(c3ccccc3)C(=O)C21 (stereo unspecified) returned GDH-TPI inh inactive and Mtb FBA inh inactive.
For CCOC(=O)CSc1nc2c(sc(=S)n2-c2ccc(CC)cc2)c(=O)[nH]1 the results were UGM FP inh inactive, RecA splice inh inactive, GDH-TPI inh 33, Rv3671c protease inactive, Mtb FBA inh inactive and Mtb betalactam inactive.
Cc1c(CC(=O)N2CCC(O)CC2)c(=O)oc2cc3c(cc12)CCC1(CCCCC1)O3 was read as GDH-TPI inh inactive and Mtb FBA inh 181.
For N#C/C(=N\Nc1c(Cl)cccc1Cl)C(=O)NN the results were UGM FP inh inactive, RecA splice inh inactive, GDH-TPI inh 32, Rv3671c protease inactive, Mtb FBA inh inactive and Mtb betalactam inactive.
COc1ccccc1/C=C\C=N\NC(=O)CCn1nnc2ccccc21 was read as UGM FP inh inactive, RecA splice inh inactive, GDH-TPI inh 38, Rv3671c protease inactive, Mtb FBA inh inactive and Mtb betalactam inactive.
Screening Cc1ccccc1NC(=O)CCc1nnc2ccc(N3CCC4(CC3)OCCO4)nn12 returned UGM FP inh inactive, RecA splice inh inactive, GDH-TPI inh inactive, Rv3671c protease inactive, Mtb FBA inh inactive and Mtb betalactam inactive.
Screening Fc1ccc2nc(Nc3nc4c(F)cc(F)cc4s3)sc2c1 returned UGM FP inh inactive, RecA splice inh inactive, GDH-TPI inh inactive, Rv3671c protease inactive, Mtb FBA inh inactive and Mtb betalactam inactive.
`CCCCNC(=S)N1CCN(c2ccc(C(C)=O)cc2)CC1` gave UGM FP inh inactive, RecA splice inh inactive, GDH-TPI inh 35, Rv3671c protease inactive, Mtb FBA inh inactive and Mtb betalactam inactive.
For Cc1noc(C)c1NC(=O)Nc1ccc2c(c1)C(=O)N([C@H](C)CO)C[C@H](C)[C@@H](CN(C)S(=O)(=O)c1ccccc1)O2 the results were UGM FP inh inactive, GDH-TPI inh inactive, Rv3671c protease inactive, Mtb FBA inh inactive and Mtb betalactam inactive.
`C=C1CC[C@@]23CC[C@]4(C)[C@@](OC2=O)([C@@H]3C1)[C@H]1O[C@H]1C1[C@@]2(C)CC[C@H](O)C(C)(C)C2CC[C@]14C` (stereo partly specified) gave UGM FP inh inactive, GDH-TPI inh inactive, Rv3671c protease inactive, Mtb FBA inh inactive and Mtb betalactam inactive.
Cc1ccc2c(c1)C(O)(CC(=O)/C=C/C=C/c1ccccc1)C(=O)N2 (stereo unspecified) was read as UGM FP inh inactive, RecA splice inh inactive, GDH-TPI inh 38.4, Rv3671c protease inactive, Mtb FBA inh inactive and Mtb betalactam inactive.
For CN1C(C(=O)Nc2ncccn2)=C(O)c2ccccc2S1(=O)=O the results were UGM FP inh inactive, RecA splice inh inactive, GDH-TPI inh inactive, Mtb FBA inh inactive and Mtb betalactam inactive.
`CSc1nncn1/N=C/c1ccc2c(c1)OCO2` gave UGM FP inh inactive, RecA splice inh inactive, GDH-TPI inh 35, Rv3671c protease inactive, Mtb FBA inh inactive and Mtb betalactam inactive.
Screening N/C(Cc1cccc2ccccc12)=N\OC(=O)Cc1cccs1 returned UGM FP inh inactive, RecA splice inh inactive, GDH-TPI inh inactive, Rv3671c protease inactive, Mtb FBA inh inactive and Mtb betalactam inactive.
Nc1cc(N)cc(C(=O)Nc2ccc3c(c2)C(=O)NC3=O)c1 was read as UGM FP inh inactive, RecA splice inh inactive, GDH-TPI inh inactive, Rv3671c protease inactive, Mtb FBA inh inactive and Mtb betalactam inactive.
`Cc1csc(NC(=O)c2cc(=O)[nH]c3ccc(S(=O)(=O)N4CCOCC4)cc23)n1` gave UGM FP inh inactive, RecA splice inh inactive, GDH-TPI inh inactive, Rv3671c protease inactive, Mtb FBA inh 46 and Mtb betalactam inactive.
CCCCCC(=O)N1C[C@@H](n2cc(C3CC3)nn2)[C@H](O)C[C@@H]1c1ccc(Cl)cc1 was read as GDH-TPI inh inactive and Mtb FBA inh inactive.
`O=C(Nc1ccccc1)C1CCCN1/C=C/C(=O)C(F)(F)F` (stereo unspecified) gave UGM FP inh inactive, RecA splice inh inactive, GDH-TPI inh 43.9, Rv3671c protease inactive, Mtb FBA inh inactive and Mtb betalactam inactive.
Screening COc1ccccc1N1CCN(C(=O)/C=C/c2c(Cl)nc3ccccn23)CC1 returned UGM FP inh inactive, RecA splice inh inactive, GDH-TPI inh 47, Rv3671c protease inactive, Mtb FBA inh inactive and Mtb betalactam inactive.
`C/C(=N\Nc1ccc2nncn2n1)c1cccs1` gave UGM FP inh inactive, RecA splice inh inactive, GDH-TPI inh 35, Rv3671c protease inactive, Mtb FBA inh inactive and Mtb betalactam inactive.
`Cc1cc(C)cc(OCC(=O)N(C)CC(=O)Nc2ccc(N3CCOCC3)cc2)c1` gave GDH-TPI inh inactive and Mtb FBA inh inactive.
For CN1C(c2ccc(F)cc2)=CS/C1=C(\C#N)c1nnc2n1-c1ccccc1SC2 the results were UGM FP inh inactive, RecA splice inh inactive, GDH-TPI inh 34.4, Rv3671c protease inactive, Mtb FBA inh inactive and Mtb betalactam inactive.
`COc1ccc(CN2CCC(CO)(CCOc3ccccc3)CC2)c(OC)c1C` gave UGM FP inh inactive, RecA splice inh inactive, GDH-TPI inh inactive, Rv3671c protease inactive, Mtb FBA inh inactive and Mtb betalactam inactive.
Screening O=C1NC(=O)/C(=C\c2ccc(Oc3ccc([N+](=O)[O-])cn3)cc2)S1 returned UGM FP inh inactive, RecA splice inh inactive, GDH-TPI inh 35.1, Rv3671c protease inactive, Mtb FBA inh inactive and Mtb betalactam inactive.
Screening COc1ccc(/C=C2\SC(N3CCc4ccccc4C3)=NC2=O)cc1 returned UGM FP inh inactive, RecA splice inh inactive, GDH-TPI inh 41, Rv3671c protease inactive, Mtb FBA inh inactive and Mtb betalactam inactive.
CCC(C)[C@H](NC(=O)C1(c2ccccc2)CCN(C(=O)OC(C)(C)C)CC1)C(=O)N[C@@H](C(=O)O)c1ccccc1 (stereo partly specified) was read as UGM FP inh inactive, GDH-TPI inh inactive, Rv3671c protease inactive, Mtb FBA inh inactive and Mtb betalactam inactive.
CCn1nc(C(=O)NNC(=O)c2ccccc2)c2ccccc2c1=O was read as UGM FP inh inactive, GDH-TPI inh inactive, Rv3671c protease inactive, Mtb FBA inh inactive and Mtb betalactam inactive.
`COc1ccc([C@H]2N[C@]3(CCCN(Cc4ccc(Cl)cc4)C3=O)[C@H]3C(=O)N(Cc4ccccc4)C(=O)[C@@H]23)cc1` gave GDH-TPI inh inactive and Mtb FBA inh inactive.
For COCCCNC(=S)N/N=C/c1ccc(N(C)C)cc1 the results were UGM FP inh inactive, RecA splice inh inactive, GDH-TPI inh inactive, Rv3671c protease inactive, Mtb FBA inh 48 and Mtb betalactam inactive.
